Screens deposited in PubChem by Broad Institute.
Many of the other results were omitted from the sample, so hits are more common in it than they were.
Tgondii IFNg: T. gondii growth inhibition under IFN-gamma; AID 1259416; Toxoplasma gondii growth in IFN-gamma-treated host cells; stronger effect = lower value; activity change, negative = inhibition, % (concentration not given with the values); 69,000 tested, 3.8% active; in the data active = activity change below about -70%, passing the limit was not always enough;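 also: host cells are HeLa cells infected with Toxoplasma gondii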
Hits are given with their value.

Results for Cn1ccnc1-c1c(-c2ccc(F)cc2)cnn1CCNC(=O)C1OCCc2ccccc21 (centres undefined) ?
Tgondii IFNg: inactive

What do the screens show for `OC(CN1CCNCC1)Cn1ccc2ccccc21` (centres undefined)?
Tgondii IFNg: inactive

Results for O=C(Nc1ccc(F)cc1)N1CCC2(CC1)Nc1ccccc1-n1cccc12 ?
Tgondii IFNg: inactive

How did CS(=O)(=O)CCNCc1ccc(-c2ccc3ncnc(Nc4ccc(OCc5cccc(F)c5)c(Cl)c4)c3c2)o1 do in these assays?
Tgondii IFNg: -81.3

What do the screens show for `CC(=O)N1CC2(CCN(C(=O)CC3SC(=O)N(C)C3=O)CC2)Nc2ccccc21` (centres undefined)?
Tgondii IFNg: inactive

Results for Cc1ccc(Sc2ncnc3ccsc23)cc1 ?
Tgondii IFNg: inactive

How did CN1CCN(CCCN2c3ccccc3Sc3ccc(Cl)cc32)CC1 do in these assays?
Tgondii IFNg: inactive

What do the screens show for `Cc1ncc(-c2ccccn2)c(C2CCC(CNC(=O)c3scnc3C)CC2)n1` (centres undefined)?
Tgondii IFNg: inactive

Results for CCn1cc(CN2CCN(C(=O)c3ccnc(N4CCOCC4)c3)CC2)c(C)n1 ?
Tgondii IFNg: inactive

Results for CCC(=O)N1CCc2c([nH]c3ccccc23)C12C(=O)N(C)c1ccccc12 (centres undefined) ?
Tgondii IFNg: inactive

What do the screens show for `CN1CCN(S(=O)(=O)c2ccc(C(=O)NC3CCCCC3)cc2)CC1`?
Tgondii IFNg: inactive

How did COc1ccc(OC)c(NC(=O)Nc2ccc(-c3nc(-c4cc(C)ccc4C)co3)cc2)c1 do in these assays?
Tgondii IFNg: inactive

How did O=C(c1cc2cccnc2n(Cc2ccc(F)cc2)c1=O)N1CCN(c2cccc(Cl)c2)CC1 do in these assays?
Tgondii IFNg: -119.3

What do the screens show for `COc1ccc(C#Cc2ccc3c(c2)[C@H]2[C@H](CCN2C(=O)Nc2ccc(C(F)(F)F)cc2)[C@H](CO)N3C)cc1`?
Tgondii IFNg: inactive

How did C[C@H](CO)N1C[C@H](C)[C@H](CN(C)C(=O)NC2CCCC2)Oc2cc(-c3cncnc3)ccc2S1(=O)=O do in these assays?
Tgondii IFNg: inactive

What do the screens show for `C=CCn1c(-c2sc3nc4n(c(=O)c3c2C)CCC4)n[nH]c1=S`?
Tgondii IFNg: inactive

What do the screens show for `CCOc1cccc(C2c3[nH]c4ccccc4c3CCN2C(=O)c2ccc3c(c2)OCO3)c1` (centres undefined)?
Tgondii IFNg: inactive

What do the screens show for `C=C[C@@H]1C[C@]1(NC(=O)[C@@H]1C[C@@H](Oc2ncc(OC)c3ccc(Cl)cc23)CN1C(=O)[C@@H](NC(=O)OC(C)(C)C)C(C)(C)C)C(=O)NS(=O)(=O)C1CC1`?
Tgondii IFNg: -73

Results for CC1(C(=O)Nc2cccc(Cl)c2)Cc2ccccc2C(=O)O1 (centres undefined) ?
Tgondii IFNg: inactive

How did Cc1ccc2cc(C)c3nn(CCNC(=O)c4c(-c5cccnc5)noc4C)c(=O)n3c2c1 do in these assays?
Tgondii IFNg: inactive

Results for Cc1ccc(NC(=O)C(C)NCc2ccccc2-n2ccnc2C)cc1 (centres undefined) ?
Tgondii IFNg: inactive

Results for O=C(O)c1ccccc1C1CCN(C(=O)Cc2c[nH]c3ccccc23)C1 (centres undefined) ?
Tgondii IFNg: inactive

How did Cc1ccc(C(=O)COC(=O)CCCCCC2NC(=O)NC2C)cc1 (centres undefined) do in these assays?
Tgondii IFNg: inactive

What do the screens show for `O=C(CCC1N=C2c3ccccc3N=C(SCc3cccc(F)c3)N2C1=O)NCc1ccccc1` (centres undefined)?
Tgondii IFNg: inactive

Results for CCN1CCCC1CNC(=O)C1=C(C)C(=O)OC12CCN(S(=O)(=O)c1cccs1)CC2 (centres undefined) ?
Tgondii IFNg: inactive

What do the screens show for `CC1CCN(c2ncnc3c2cnn3CC(=O)Nc2ccc3c(c2)OCCO3)CC1`?
Tgondii IFNg: inactive

What do the screens show for `C=CCNC(=O)NC1(C)CCS(=O)(=O)C1` (centres undefined)?
Tgondii IFNg: inactive

Results for O=c1[nH]cc(-c2ccccc2)cc1CNc1cccc2ncccc12 ?
Tgondii IFNg: inactive

What do the screens show for `CCN(CC)c1ncnc2c1cnn2CC(=O)NCc1ccc(C)cc1`?
Tgondii IFNg: -85.8

Results for Cc1nn(C)c(C)c1NC(=O)c1cccc(CN2CC[C@H](O)C2)c1 ?
Tgondii IFNg: inactive

What do the screens show for `CCN(CC)S(=O)(=O)c1ccc2c(c1)cc(C(=O)NCC1CCN(Cc3ccc(C)cc3)C1)n2C` (centres undefined)?
Tgondii IFNg: -96

Results for CCOc1cccc(C2c3[nH]c4ccccc4c3CCN2C(=O)c2ccccc2F)c1 (centres undefined) ?
Tgondii IFNg: inactive

Results for O=C(NCc1nc(C2CCCCC2)no1)c1cccc2ccnn12 ?
Tgondii IFNg: inactive

What do the screens show for `Cc1ccc(C)c(NC(=O)C(=O)NCCc2csc(-c3cccc(F)c3)n2)c1`?
Tgondii IFNg: -101

What do the screens show for `CCOc1cccc(C2c3[nH]c4ccccc4c3CCN2C(=O)c2cc3ccccc3[nH]2)c1` (centres undefined)?
Tgondii IFNg: inactive

What do the screens show for `O=c1[nH]c(NC2CCN(Cc3nnnn3Cc3ccccc3)CC2)nc2c1CCCC2`?
Tgondii IFNg: inactive

How did COc1ccc(S(=O)(=O)Nc2ccc3c(c2)C(=O)N([C@H](C)CO)C[C@H](C)[C@H](CN(C)S(=O)(=O)c2ccc(Cl)cc2)OCCCC[C@H](C)O3)cc1 do in these assays?
Tgondii IFNg: -82

Results for Cc1nc(CCNC(=O)[C@H]2CCCN2S(=O)(=O)c2ccccc2C)cs1 ?
Tgondii IFNg: inactive

What do the screens show for `Cc1cccc(-c2nnc(-c3nc(NCCN4CCOCC4)c4ccccc4n3)o2)c1`?
Tgondii IFNg: inactive
